Shiga inhibitor: blocks Shiga toxin action in Vero cells; Vero cells, Shiga toxin protein synthesis inhibition reporter; inhibition, % at 38.7 µM; 290,000 compounds, 9.2% hits; in the data active = inhibition mostly above about 28%, no sharp cut-off; inactive = mostly below about 43%; also: 0% is about no effect
Cycloheximide cs: counter-screen for Shiga toxin inhibitors: cycloheximide protein synthesis inhibition; cell reporter, cycloheximide protein synthesis inhibition counterscreen; max response, %; 300,000 compounds, 12% hits; AID 2314; in the data active = max response mostly above about 13%, no sharp cut-off; inactive = mostly below about 14%; also: read at 38.3 µM for the half of the compounds with a filed dose; 0% is about no effect
Pf growth 96h: P. falciparum growth inhibition at 96 hour, primary screen for plastid delayed-death inhibitors; P. falciparum luciferase reporter growth, 96 h; Potency, µM (titrated, usually from 28.7 µM), for the others: at the highest dose activity change, negative = inhibition, actives largely listed as inhibitors; 320,000 compounds, 6.9% hits; AID 504834; also: potency is read from the fitted curve at half-maximal effect; % is scaled to controls: 0 for no effect and ±100 for the full control effect
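Erythrocytes infected with luciferase-expressing P. falciparum were dispensed at 2% hematocrit and 0.05% parasitemia (final), then incubated with compounds 96 hours at 37 C in 5% CO2. Luminescence after detection reagent addition reported growth.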
Pf growth 48h: P. falciparum growth inhibition at 48 hours (one generation); P. falciparum luciferase growth in erythrocytes, 48 h; Potency, µM (top dose mostly 28.7 µM), for the others: at the highest dose activity change, negative = inhibition, usual class: inhibitors; 310,000 compounds, 5.9% hits; AID 504832; also: potency is read from the fitted curve at half-maximal effect; % is scaled to controls: 0 for no effect and ±100 for the full control effect
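Erythrocytes infected with P. falciparum carrying an integrated firefly luciferase reporter (2% hematocrit, 0.1% parasitemia final) were exposed to compounds in RPMI 1640 with 0.5% Albumax at 37 C, 5% CO2. Growth inhibition was scored as reduced luminescence.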
NS1 inh: inhibitors of influenza NS1 protein function | Potency, µM (doses to about 46.1 µM), without a hit: top-dose activity, positive = more growth | 270,000 compounds, 0.4% hits | AID 2326; calls by dose curve; also: potency is read from the fitted curve at half-maximal effect; actives are rising curves; nearly all actives have a fitted effect of over 50% in size
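Read-out: OD600 growth recovery of NS1-expressing budding yeast. Cells grown overnight at 30C in -URA glucose medium, washed, resuspended and diluted 1:100 in 2% galactose assay medium, pH 6.0. Same strain lacking NS1 served as positive control.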
Starred values were filed as active, the others as inactive; ? = inconclusive; · = not tested or not shown; [ ] = another dose, or the depositor's remark. The list is not random: actives were taken first. Their share in the collection is about 21%. Unless noted, calls follow the shape of the dose curve; as a rule, active = well fitted inhibition curve with a large enough effect; inconclusive = small, poorly fitted or top-dose-only effect, or another doubt; inactive = no such curve, though single readings can be large or run the other way.

SMILES	Shiga inhibitor	Cycloheximide cs	Pf growth 96h	Pf growth 48h	NS1 inh
COc1cccc(C(=O)NC(=O)Nc2cc(C)on2)c1	71*	56*	?	339%	·
COC(=O)N1CCN(S(=O)(=O)c2ccc(F)cc2)CC1	9	-5	9%	4%	4%
COc1ccc(-n2c(SCC(=O)Nc3ccc(C)cc3)nc(O)c(Cc3ccccc3)c2=O)cc1	-10	-1	?	1%	17%
FC(c1nc2ccccc2[nH]1)C(F)(F)F (stereo not drawn)	15	7	54%	22%	-1%
COc1ccc(CNC(=O)CCCc2ccccc2)cc1	11	4	?	0%	-21%
Cc1cc(/C=C2\SC(=Nc3ccc(F)cc3)NC2=O)c(C)n1-c1ccc(S(N)(=O)=O)cc1	-25	-3	·	13µM*	?
CCOC(=O)C1CCN(c2nc3ccccc3nc2C(C#N)C(=O)OCCOC)CC1 (stereo not drawn)	-5	-4	?	?	3%
Cc1nn(Cc2ccccc2)c(Cl)c1/C=C/C(=O)OC(C)C(=O)N1CCCC1 (stereo not drawn)	2	5	3.7µM*	1.7µM*	·
Cc1cc2c(cc1C)N(CC(=O)N1CCCC1)C(=O)CC(c1ccccc1)=N2	56*	33*	·	·	-3%
CN1CCN(C(=O)C2=C[C@@H](c3ccc(Br)cc3)C[C@@H](OCc3ccc(CO)cc3)O2)CC1	-12	-2	?	?	0%
CCOC(=O)c1ccc(NC(=S)NCCc2ccccc2)cc1	-19	1	13µM*	?	-157%
CC(=O)C(=Nc1ccc(Cl)cc1Cl)NNc1cccc(Cl)c1	-2	1	·	·	-64%
Cc1ccccc1-c1ccc(/C=C2/SC(N3CCOCC3)=NC2=O)o1	13	-2	?	10µM*	2%
COc1ccccc1Oc1ccc2c(c1)C(=O)N(c1cccc3ncccc13)C2=O	66*	41*	185%	13%	23%
COc1ccc(/C(O)=C2/C(=O)C(=O)N(CCN(C)C)C2c2ccccn2)cc1OC (stereo not drawn)	-6	6	?	16%	4%
O=C(CSCc1c(Cl)cccc1Cl)Nc1ccccc1-c1ccccc1	-8	-4	?	?	0%
CCc1nnc(NC(=O)c2ccc(S(=O)(=O)N3CCCc4ccccc43)cc2)o1	-8	2	·	7.4µM*	-85%
c1ccc(-c2csc(-n3cnnn3)n2)cc1	55	7	0%	27%	-14%
CCSc1ccc([C@@H]2[C@@H]3C(=O)N(C)C(=O)[C@@H]3[C@]3(C(=O)OC)CCCCN23)cc1	·	·	?	8.3µM*	·
CC1=C(C(=O)Nc2cccc([N+](=O)[O-])c2)C2(CCC(C)CC2)OC1=O (stereo not drawn)	23	3	0.37µM*	?	·
Cc1cc(NC(=O)CCC(=O)N(c2ccccc2)C(C(=O)NC2CCCC2)c2ccccc2)no1 (stereo not drawn)	-4	-2	8.3µM*	15µM*	0%
Cc1ccc(C(=O)CSc2nnc(-c3snnc3C)n2C2CC2)cc1	13	7	?	?	12%
O=C(CSc1nc2ccccc2c(=O)n1-c1ccccc1)N1CCc2ccccc2C1	-13	-1	2.6µM*	?	-32%
CCn1c(SCC(N)=O)nnc1-c1ccco1	-8	-4	0%	11%	-4%
CC(OC(=O)c1ccc(Br)o1)C(=O)Nc1ccc2c(c1)OCCO2 (stereo not drawn)	·	·	3%	-11%	·
SMILES	Shiga inhibitor	Cycloheximide cs	Pf growth 96h	Pf growth 48h	NS1 inh
CCN(C(=O)CN1C(=O)NC(c2ccccc2)(c2ccc(C)c(C)c2)C1=O)C1CCS(=O)(=O)C1 (stereo not drawn)	·	·	13µM*	?	·
CCOC(=O)NN=C1CCC(c2ccccc2)CC1 (stereo not drawn)	10	9.8*	?	21%	10%
Cc1ccc(S(=O)(=O)CC(=O)c2ccc3c(c2)OCCO3)cc1	82*	45*	51%	58%	-1%
Cc1cc(NC(c2ccc(Cl)cc2)c2ccc3cccnc3c2O)no1 (stereo not drawn)	-19	-1	0.33µM*	·	-171%
COc1ccc(C(=O)Nc2cccc(/C(C)=N/NC(=O)c3ccc([N+](=O)[O-])c(C)c3)c2)cc1OC	27	25	-12%[5.75 µM]	6%	-5%
C#CCOCCOCCOCCNc1nc(N2CCN(C(=O)[C@H]([C@@H](C)O)n3cc(CCCCN)nn3)CC2)nc(N2CCN(C(=O)[C@H](CCCCN)n3cc(CC(C)O)nn3)CC2)n1 (stereo partly drawn)	·	·	-10%	15%	·
COc1ccc(CCNC(=O)c2cc(COc3c(F)cccc3F)on2)c(OC)c1	70*	37*	?	6%	-33%
Cc1ccc(C(=O)OCC(=O)c2c[nH]c3ccccc23)cc1S(=O)(=O)N1CCCCC1	14	-2	?	?	9%
Nc1nncn1C(=O)CCCOc1ccc(Cl)cc1Cl	8	2	?	13%	-45%
CCO[C@@H]1OC(C(=O)NC2CC2)=C[C@H](c2c[nH]c3ccccc23)[C@H]1CCCO	52*	11	?	-12%	-1%
COc1ccc(Cn2c(=O)[nH]c3cc(C(=O)NCCc4ccc(S(N)(=O)=O)cc4)ccc3c2=O)cc1	-3	-3	-27%	?	·
O=C(NC1CC1)c1ccc2c(c1)ncn2C1CCCC1	69*	33*	54%	56%	-7%
COc1ccc(-c2nn(-c3ccccc3)cc2CO)cc1OC	-11	2	-12%	13µM*	-8%
CC(C)(C)Nc1nc2ccc([N+](=O)[O-])cc2o1	35	19*	29%	30%	-5%
CCOc1ccc(OCc2ccc(C(=O)OCc3ccccn3)o2)cc1	143*	63*	10µM*	143%	-108%
Cc1[nH]c2ccccc2c1C(=O)CSc1nnc(C2CC2)o1	·	·	47%	0%	·
O=C(CCc1ccccc1)Nc1ncn[nH]1	-16	2	?	1%	0%
CCOC(=O)c1cc2[nH]c3ccccc3c2[n+](-c2ccc([N+](=O)[O-])cc2)c1N	-6	-2	?	3.7µM*	-2%
Cc1ccc2nc(C(F)C(F)(F)F)[nH]c2c1 (stereo not drawn)	44*	22*	?	25%	1%
CCOC(=O)C1CCCCN1Cc1ccc(F)cc1 (stereo not drawn)	-19	-2	65%	·	-4%
CCCNC(=O)[C@H](C)NC(=O)c1ccc(Br)cc1	-3	-3	18%	0%	0%
CC(C)(C)C(=O)Oc1cccc(Nc2ncnc3ccccc23)c1	10	9.6*	?	0%	-53%

Screening results (PubChem)
